About 14,000 (4.5%) of roughly 310,000 compounds showed an effect of 50% or more. Effects have a minus sign here. This excerpt belongs to a sample that is enriched for strong results.
What follows are molecules tested against human ether-à-go-go-related gene (hERG) potassium channel (human, UniProt Q12809) (assay: primary screen, population patch clamp on CHO cells stably expressing hERG; higher = less effect of the substance).
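Further: peak tail current of the secondary pulse compared with the same well before compound.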

Chain of human ether-à-go-go-related gene (hERG) potassium channel (Q12809 whole entry, looked up): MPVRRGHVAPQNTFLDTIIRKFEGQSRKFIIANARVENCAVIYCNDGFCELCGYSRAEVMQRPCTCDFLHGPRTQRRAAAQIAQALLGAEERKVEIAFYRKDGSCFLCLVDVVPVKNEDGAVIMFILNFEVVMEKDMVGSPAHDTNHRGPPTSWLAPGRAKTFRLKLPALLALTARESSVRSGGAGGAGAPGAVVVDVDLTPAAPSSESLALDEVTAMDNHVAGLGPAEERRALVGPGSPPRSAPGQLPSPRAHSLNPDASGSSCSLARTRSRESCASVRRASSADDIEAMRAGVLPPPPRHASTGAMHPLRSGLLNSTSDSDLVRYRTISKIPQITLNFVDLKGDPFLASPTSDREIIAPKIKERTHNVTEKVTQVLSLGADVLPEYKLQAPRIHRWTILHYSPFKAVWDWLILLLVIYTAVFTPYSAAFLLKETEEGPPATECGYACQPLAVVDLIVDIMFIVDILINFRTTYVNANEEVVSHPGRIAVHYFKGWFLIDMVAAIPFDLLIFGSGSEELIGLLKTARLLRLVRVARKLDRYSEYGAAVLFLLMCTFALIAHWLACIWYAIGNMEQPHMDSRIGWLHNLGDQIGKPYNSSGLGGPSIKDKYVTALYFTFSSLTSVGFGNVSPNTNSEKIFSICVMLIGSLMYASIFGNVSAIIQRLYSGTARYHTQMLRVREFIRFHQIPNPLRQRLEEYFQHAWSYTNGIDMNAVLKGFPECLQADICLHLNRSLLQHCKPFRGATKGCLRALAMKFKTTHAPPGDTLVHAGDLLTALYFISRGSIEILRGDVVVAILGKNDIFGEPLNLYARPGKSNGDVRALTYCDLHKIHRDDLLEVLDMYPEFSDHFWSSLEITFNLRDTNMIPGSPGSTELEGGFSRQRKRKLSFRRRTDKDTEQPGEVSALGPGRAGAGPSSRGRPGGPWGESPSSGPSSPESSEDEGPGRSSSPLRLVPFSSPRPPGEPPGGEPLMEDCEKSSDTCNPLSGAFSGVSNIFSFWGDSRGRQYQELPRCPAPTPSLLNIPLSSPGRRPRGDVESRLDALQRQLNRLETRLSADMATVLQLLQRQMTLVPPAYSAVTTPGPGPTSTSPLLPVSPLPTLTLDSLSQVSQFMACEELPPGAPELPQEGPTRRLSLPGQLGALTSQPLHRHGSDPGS

| Structure (SMILES) | hERG current change (%, negative = inhibition) at 10uM [%] |
| --- | --- |
| CC1CCc2cc(F)ccc2N1C(=O)C1(C)CC1(Cl)Cl (centres unmarked) | 4.51 |
| COCc1ccc(CN2CCCC(CO)(Cc3cccc(Cl)c3)C2)o1 (centres unmarked) | -46.1 |
| CCOC(=O)N1CCC(N2C(=O)c3ccc(C(=O)O)cc3C2=O)CC1 | 9.66 |
| CCO[C@H]1OC(C(=O)NCc2nc3ccccc3[nH]2)=C[C@@H](c2cn(C(C)=O)c3ccccc23)[C@@H]1CCCO | -49.7 |
| COC(=O)C(c1cc(OC)c(O)c(OC)c1)(N1CCNC(C)C1)C(F)(F)F (centres unmarked) | -9.77 |
| CC(C)(C)NCc1cc(Br)ccc1OC1CCCC1.Cl | -53.8 |
| Cc1ccc(NS(=O)(=O)c2ccc3oc(=O)ccc3c2)cc1Cl | 3.79 |
| CC(CNC(=O)c1ccc(C#N)cc1)NC(=O)c1ccc(C#N)cc1 (centres unmarked) | -76.6 |
| CCOC(=O)Cc1csc(NC(=O)/C=C/c2ccc(Cl)cc2)n1 | -9.29 |
| O=c1cc(CN2CCN(Cc3ccccc3)CC2)c2ccc(O)c(O)c2o1 | -65.8 |
| CCCNC(=O)C(Cc1cccc(C#N)c1)NC(=O)c1cccc([N+](=O)[O-])c1 (centres unmarked) | -10.2 |
| O=C(c1cccc(-c2ccco2)c1)N1CCCC(N2CCN(c3ccc(F)cc3)CC2)C1 (centres unmarked) | -78.5 |
| NCCSc1c(-c2ccc(Cl)cc2)[nH]c2ccccc12 | -84.3 |
| Cl.O=C(O)CCN1CCOCC1 | 19.8 |
| CCn1c(N2CCN(CC(=O)c3c(C)n(C)c4ccc(OC)cc34)CC2)nc2c1c(=O)[nH]c(=O)n2C | 3.19 |
| CC(=O)N1CCN(c2ccc(NC(=O)c3cccc(OCc4ccccc4)c3)cc2)CC1 | 7.06 |
| CC(C)CCN1CCN(Cc2ccon2)CC1CCO (centres unmarked) | 4.53 |
| CCOC(=O)Nc1ccc2c(c1)N(C(=O)CCN1CCOCC1)c1ccccc1S2.Cl | -7 |
| CCCCCCC1/C(=N\NC(=O)c2ccccc2)CCC1C(=O)OC (centres unmarked) | -43.8 |
| Cc1ccc(NC(=S)Nc2c(C)n(C)n(-c3ccccc3)c2=O)cc1Cl | -22.7 |
| Cc1nnc(SCC(=O)NC2CCCCC2)s1 | 10.7 |
| CC(C)OCCCNc1ncnc2c1[nH]c1ccc(F)cc12 | -2.39 |
| O=C(O)C(=O)O.O=C(c1ccccc1)c1ccc(OCCCN2CCCCC2)cc1 | -66.4 |
| CN(C/C=C/c1ccccc1)C1CCCCC1 | -21.7 |
| Cn1c(=O)n(C)c2cc(N3CCOCC3)c(NC(=O)c3ccc(F)cc3)cc21 | -8.15 |
| CCOc1ccccc1C(=O)Nc1ccc(NC(=O)c2ccccc2)cc1 | 12.7 |

— publication PMC4336329 (PLoS ONE, 2015)
